From PMC7862700, “An all-to-all approach to the identification of sequence-specific readers for epigenetic DNA modifications on cytosine”

Columns and labels:
Assay in all cases: DAPPL (digital affinity profiling via proximity ligation, sequencing); 10 mM Tris-HCl pH 7.5, 50 mM NaCl, 1 mM DTT, 4% glycerol, room temperature, 30 min; GST-TFs on glutathione beads, 16-mer random dsDNA library, 0.1% formaldehyde crosslink after washing; high values mean tight binding
FLI1 = biological target: T1, FLI1 (Homo sapiens, UniProt Q01543 1-452); conditions: protein: recombinant; tags: N-terminal GST; dsDNA, one strand shown
T1 sequence: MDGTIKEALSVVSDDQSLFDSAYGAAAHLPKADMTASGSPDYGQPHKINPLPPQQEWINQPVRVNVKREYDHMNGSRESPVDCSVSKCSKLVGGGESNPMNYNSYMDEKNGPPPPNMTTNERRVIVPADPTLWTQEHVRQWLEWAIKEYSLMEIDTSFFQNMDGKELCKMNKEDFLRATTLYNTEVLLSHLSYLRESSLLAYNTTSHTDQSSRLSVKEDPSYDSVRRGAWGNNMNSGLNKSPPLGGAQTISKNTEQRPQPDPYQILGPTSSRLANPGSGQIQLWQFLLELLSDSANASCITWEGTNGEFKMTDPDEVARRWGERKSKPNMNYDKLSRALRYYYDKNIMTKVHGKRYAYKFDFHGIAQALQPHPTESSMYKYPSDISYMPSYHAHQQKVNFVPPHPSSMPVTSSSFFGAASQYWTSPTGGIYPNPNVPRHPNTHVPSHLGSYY
Procedure, shortened: (§1)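 GST fusions of human transcription factors were expressed in yeast and captured with glutathione beads. Once given DNA barcodes and pooled alongside a tag-only sample, they were incubated for 30 min at room temperature with 200 nmole of a random double-stranded 16-mer DNA library in Tris/NaCl/DTT/glycerol buffer, then washed, crosslinked (0.1% formaldehyde), proximity-ligated, PCR-amplified and sequenced on an Illumina NextSeq500. The binding signal of each hexamer is its read frequency for a factor divided by its frequency for the tag-only sample.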

ELK1 = biological target: T2, ELK1 (Homo sapiens, UniProt P19419 1-428); conditions: protein: recombinant; tags: N-terminal GST; dsDNA, one strand shown
T2 sequence: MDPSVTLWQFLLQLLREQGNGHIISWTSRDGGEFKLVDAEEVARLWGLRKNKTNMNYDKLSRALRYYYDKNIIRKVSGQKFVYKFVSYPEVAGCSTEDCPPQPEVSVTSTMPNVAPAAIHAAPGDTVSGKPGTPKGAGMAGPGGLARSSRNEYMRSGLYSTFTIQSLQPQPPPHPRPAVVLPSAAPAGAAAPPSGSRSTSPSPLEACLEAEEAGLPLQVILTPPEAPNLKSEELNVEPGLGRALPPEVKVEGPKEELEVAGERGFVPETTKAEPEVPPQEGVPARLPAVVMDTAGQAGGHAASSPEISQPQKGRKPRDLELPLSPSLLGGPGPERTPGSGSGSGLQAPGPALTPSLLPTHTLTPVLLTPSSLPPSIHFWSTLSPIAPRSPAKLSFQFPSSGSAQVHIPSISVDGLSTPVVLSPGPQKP
Procedure, shortened: as §1

GABPA = biological target: T3, GABPA (Homo sapiens, UniProt Q06546 1-454); conditions: protein: recombinant; tags: N-terminal GST; dsDNA, one strand shown
T3 sequence: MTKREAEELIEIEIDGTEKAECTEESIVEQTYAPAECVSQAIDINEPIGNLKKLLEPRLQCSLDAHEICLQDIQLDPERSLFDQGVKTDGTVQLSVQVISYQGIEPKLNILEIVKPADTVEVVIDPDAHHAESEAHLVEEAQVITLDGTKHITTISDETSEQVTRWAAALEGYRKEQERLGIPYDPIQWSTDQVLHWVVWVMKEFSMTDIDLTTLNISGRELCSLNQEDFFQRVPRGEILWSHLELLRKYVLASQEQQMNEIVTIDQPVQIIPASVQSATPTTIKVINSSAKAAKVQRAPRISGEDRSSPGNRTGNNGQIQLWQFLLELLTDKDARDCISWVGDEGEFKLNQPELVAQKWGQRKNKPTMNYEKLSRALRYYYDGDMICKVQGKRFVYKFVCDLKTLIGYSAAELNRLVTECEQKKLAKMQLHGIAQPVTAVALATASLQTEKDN
Procedure, shortened: as §1

ERG = biological target: T4, ERG (Homo sapiens, UniProt P11308 1-479); conditions: protein: recombinant; tags: N-terminal GST; dsDNA, one strand shown
T4 sequence: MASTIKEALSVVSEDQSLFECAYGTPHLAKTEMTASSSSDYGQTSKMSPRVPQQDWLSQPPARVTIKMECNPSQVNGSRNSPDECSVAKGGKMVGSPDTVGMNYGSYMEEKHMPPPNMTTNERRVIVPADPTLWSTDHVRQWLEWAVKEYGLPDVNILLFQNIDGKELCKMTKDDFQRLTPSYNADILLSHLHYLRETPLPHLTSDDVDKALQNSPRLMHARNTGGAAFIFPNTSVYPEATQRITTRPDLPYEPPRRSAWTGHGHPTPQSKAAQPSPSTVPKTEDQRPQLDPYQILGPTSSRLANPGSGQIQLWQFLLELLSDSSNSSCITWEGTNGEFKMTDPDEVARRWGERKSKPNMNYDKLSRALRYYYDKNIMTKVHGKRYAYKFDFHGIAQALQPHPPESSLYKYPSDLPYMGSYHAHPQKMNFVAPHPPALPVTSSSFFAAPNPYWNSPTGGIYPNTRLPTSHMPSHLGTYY
Procedure, shortened: as §1

ELF1 = ELF1 (Homo sapiens, UniProt P32519 1-619); conditions: protein: recombinant; tags: N-terminal GST; dsDNA, one strand shown
Chain of ELF1 (P32519 whole entry): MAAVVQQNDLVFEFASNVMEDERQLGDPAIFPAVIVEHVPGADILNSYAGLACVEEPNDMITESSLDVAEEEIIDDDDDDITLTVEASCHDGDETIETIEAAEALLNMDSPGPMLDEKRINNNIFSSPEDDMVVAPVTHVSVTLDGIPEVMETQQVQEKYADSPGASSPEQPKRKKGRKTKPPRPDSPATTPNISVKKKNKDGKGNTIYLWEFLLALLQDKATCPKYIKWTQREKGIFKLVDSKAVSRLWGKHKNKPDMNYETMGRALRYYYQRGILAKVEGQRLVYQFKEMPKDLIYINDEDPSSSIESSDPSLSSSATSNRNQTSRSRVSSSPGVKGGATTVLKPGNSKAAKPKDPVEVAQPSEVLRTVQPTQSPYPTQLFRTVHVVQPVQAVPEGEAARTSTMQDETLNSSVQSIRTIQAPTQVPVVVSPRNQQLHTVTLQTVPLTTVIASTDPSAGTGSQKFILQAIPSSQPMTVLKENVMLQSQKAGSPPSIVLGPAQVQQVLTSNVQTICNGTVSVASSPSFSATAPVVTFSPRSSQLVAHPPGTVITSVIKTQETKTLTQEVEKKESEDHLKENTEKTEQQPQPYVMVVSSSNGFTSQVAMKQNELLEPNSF
Procedure, shortened: as §1

EHF = biological target: T5, EHF (Homo sapiens, UniProt Q9NZC4 1-300); conditions: protein: recombinant; tags: N-terminal GST; dsDNA, one strand shown
T5 sequence: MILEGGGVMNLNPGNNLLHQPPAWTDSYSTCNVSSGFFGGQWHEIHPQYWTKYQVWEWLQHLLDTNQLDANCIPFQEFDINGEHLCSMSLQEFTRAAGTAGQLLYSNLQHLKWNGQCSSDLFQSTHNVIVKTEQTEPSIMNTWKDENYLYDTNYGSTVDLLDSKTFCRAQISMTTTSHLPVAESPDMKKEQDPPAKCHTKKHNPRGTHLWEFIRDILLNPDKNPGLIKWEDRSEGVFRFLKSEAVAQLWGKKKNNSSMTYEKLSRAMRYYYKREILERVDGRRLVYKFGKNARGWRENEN
Procedure, shortened: as §1

SPI1 = SPI1 (Homo sapiens, UniProt P17947 1-270); conditions: protein: recombinant; tags: N-terminal GST; dsDNA, one strand shown
Procedure, shortened: as §1

SPIB = SPIB (Homo sapiens, UniProt Q01892 1-262); conditions: protein: recombinant; tags: N-terminal GST; dsDNA, one strand shown
Chain of SPIB (Q01892 whole entry): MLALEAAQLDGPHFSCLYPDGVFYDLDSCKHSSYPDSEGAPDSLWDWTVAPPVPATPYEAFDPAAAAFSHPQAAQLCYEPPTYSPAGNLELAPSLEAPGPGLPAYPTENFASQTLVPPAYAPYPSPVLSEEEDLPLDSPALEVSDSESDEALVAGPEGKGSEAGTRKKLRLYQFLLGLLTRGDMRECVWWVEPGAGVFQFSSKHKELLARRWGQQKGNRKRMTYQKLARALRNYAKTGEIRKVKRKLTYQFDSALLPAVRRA
Procedure, shortened: as §1

ELK3 = biological target: T6, ELK3 (Homo sapiens, UniProt P41970 1-407); conditions: protein: recombinant; tags: N-terminal GST; dsDNA, one strand shown
T6 sequence: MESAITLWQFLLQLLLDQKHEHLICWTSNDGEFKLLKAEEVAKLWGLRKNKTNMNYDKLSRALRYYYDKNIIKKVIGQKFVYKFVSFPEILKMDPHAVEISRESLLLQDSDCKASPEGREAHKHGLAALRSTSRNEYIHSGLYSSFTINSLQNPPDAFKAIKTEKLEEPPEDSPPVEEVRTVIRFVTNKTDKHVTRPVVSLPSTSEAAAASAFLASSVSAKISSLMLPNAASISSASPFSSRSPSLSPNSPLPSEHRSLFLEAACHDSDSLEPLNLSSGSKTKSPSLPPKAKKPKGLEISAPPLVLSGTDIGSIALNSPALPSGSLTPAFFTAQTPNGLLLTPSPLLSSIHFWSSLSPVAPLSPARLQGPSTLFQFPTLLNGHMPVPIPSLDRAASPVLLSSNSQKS
Procedure, shortened: as §1

FEV = biological target: T7, FEV (Homo sapiens, UniProt Q99581 1-238); conditions: protein: recombinant; tags: N-terminal GST; dsDNA, one strand shown
T7 sequence: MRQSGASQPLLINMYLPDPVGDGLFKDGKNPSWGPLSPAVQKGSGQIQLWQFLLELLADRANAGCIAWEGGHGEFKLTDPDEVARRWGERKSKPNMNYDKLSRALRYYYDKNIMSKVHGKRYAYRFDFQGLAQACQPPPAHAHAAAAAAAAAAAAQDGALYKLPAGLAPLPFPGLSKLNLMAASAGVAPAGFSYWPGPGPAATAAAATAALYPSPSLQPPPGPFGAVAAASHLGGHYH
Procedure, shortened: as §1

ETV5 = ETV5 (Homo sapiens, UniProt P41161 1-510); conditions: protein: recombinant; tags: N-terminal GST; dsDNA, one strand shown
Chain of ETV5 (P41161 whole entry): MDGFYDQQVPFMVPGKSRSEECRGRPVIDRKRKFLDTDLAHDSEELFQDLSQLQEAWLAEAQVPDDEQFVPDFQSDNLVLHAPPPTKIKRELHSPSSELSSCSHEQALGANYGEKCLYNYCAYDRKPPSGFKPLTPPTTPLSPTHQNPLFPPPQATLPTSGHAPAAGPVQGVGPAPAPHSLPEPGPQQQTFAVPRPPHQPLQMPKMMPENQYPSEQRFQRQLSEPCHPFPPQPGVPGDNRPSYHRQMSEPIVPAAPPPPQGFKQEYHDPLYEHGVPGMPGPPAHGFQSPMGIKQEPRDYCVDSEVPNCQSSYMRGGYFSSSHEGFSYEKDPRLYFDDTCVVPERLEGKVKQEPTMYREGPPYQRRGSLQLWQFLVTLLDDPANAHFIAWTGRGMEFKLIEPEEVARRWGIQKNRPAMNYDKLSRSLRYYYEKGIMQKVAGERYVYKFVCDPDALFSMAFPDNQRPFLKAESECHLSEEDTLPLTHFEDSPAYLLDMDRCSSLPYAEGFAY
Procedure, shortened: as §1

HSF1 = HSF1 (Homo sapiens, UniProt Q00613 1-529); conditions: protein: recombinant; tags: N-terminal GST; chain copies: 3; dsDNA, one strand shown
Chain of HSF1 (Q00613 whole entry): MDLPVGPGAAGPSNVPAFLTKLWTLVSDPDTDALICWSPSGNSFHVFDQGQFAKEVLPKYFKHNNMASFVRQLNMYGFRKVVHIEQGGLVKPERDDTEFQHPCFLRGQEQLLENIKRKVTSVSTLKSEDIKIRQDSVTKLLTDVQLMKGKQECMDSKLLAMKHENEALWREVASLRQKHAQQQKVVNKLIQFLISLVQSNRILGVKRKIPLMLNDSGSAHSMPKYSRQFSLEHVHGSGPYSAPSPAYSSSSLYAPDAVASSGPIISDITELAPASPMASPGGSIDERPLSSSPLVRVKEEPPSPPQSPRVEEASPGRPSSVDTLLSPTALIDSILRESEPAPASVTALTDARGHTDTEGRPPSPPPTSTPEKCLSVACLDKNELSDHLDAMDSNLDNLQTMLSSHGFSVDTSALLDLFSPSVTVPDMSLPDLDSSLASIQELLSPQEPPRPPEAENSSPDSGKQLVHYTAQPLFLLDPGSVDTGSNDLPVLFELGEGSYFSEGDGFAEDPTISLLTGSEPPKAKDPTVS
Procedure, shortened: as §1

SPIC = biological target: T8, SPIC (Homo sapiens, UniProt Q8N5J4 1-248); conditions: protein: recombinant; tags: N-terminal GST; dsDNA, one strand shown
T8 sequence: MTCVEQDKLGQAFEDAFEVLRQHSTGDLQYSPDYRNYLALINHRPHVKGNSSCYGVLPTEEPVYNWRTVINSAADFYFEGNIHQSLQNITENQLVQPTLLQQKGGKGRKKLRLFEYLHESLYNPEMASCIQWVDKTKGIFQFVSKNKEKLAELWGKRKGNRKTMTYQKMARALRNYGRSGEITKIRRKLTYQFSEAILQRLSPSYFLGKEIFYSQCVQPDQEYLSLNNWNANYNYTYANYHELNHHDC
Procedure, shortened: as §1

ELF4 = ELF4 (Homo sapiens, UniProt Q99607 1-663); conditions: protein: recombinant; tags: N-terminal GST; dsDNA, one strand shown
Chain of ELF4 (Q99607 whole entry): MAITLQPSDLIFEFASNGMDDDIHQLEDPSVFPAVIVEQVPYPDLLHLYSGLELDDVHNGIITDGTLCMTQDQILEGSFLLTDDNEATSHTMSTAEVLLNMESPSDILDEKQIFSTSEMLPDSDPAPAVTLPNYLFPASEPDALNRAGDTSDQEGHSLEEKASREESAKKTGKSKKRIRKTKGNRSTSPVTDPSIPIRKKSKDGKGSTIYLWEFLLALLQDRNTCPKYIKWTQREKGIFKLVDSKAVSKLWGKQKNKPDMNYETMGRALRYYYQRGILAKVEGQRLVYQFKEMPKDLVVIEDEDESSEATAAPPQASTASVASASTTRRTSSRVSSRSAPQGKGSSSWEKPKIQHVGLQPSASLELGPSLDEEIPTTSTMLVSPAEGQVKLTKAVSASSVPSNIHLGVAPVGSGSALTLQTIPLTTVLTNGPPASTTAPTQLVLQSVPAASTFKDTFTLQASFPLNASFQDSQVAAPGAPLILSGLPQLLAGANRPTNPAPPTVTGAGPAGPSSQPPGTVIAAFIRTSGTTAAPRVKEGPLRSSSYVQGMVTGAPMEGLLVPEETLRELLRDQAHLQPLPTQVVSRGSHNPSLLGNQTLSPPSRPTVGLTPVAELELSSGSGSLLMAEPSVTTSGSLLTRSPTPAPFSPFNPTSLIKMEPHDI
Procedure, shortened: as §1

ELK4 = biological target: T9, ELK4 (Homo sapiens, UniProt P28324-2 1-405); conditions: protein: recombinant; tags: N-terminal GST; dsDNA, one strand shown
T9 sequence: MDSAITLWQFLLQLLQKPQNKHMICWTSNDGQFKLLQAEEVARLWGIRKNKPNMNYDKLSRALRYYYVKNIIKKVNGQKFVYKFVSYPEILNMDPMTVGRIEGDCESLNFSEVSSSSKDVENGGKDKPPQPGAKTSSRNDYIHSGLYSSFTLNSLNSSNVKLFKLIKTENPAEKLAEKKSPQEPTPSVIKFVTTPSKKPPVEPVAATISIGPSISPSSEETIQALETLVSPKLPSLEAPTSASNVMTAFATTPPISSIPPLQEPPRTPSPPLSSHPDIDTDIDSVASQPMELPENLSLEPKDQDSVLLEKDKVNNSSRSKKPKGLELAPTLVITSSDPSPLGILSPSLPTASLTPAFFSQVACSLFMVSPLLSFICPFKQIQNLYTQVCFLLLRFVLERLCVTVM
Procedure, shortened: as §1

ETV2 = biological target: T10, ETV2 (Homo sapiens, UniProt O00321 1-342); conditions: protein: recombinant; tags: N-terminal GST; dsDNA, one strand shown
T10 sequence: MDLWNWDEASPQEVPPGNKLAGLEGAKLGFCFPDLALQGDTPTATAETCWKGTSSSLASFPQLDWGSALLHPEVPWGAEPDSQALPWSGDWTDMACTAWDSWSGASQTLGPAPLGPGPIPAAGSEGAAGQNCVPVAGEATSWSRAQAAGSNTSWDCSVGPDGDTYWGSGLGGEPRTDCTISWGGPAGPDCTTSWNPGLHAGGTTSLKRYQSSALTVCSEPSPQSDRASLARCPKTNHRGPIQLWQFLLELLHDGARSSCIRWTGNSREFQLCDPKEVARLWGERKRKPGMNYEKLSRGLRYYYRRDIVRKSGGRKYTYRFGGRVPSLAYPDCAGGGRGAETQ
Procedure, shortened: as §1

ELF3 = biological target: T11, ELF3 (Homo sapiens, UniProt P78545 1-371); conditions: protein: recombinant; tags: N-terminal GST; dsDNA, one strand shown
T11 sequence: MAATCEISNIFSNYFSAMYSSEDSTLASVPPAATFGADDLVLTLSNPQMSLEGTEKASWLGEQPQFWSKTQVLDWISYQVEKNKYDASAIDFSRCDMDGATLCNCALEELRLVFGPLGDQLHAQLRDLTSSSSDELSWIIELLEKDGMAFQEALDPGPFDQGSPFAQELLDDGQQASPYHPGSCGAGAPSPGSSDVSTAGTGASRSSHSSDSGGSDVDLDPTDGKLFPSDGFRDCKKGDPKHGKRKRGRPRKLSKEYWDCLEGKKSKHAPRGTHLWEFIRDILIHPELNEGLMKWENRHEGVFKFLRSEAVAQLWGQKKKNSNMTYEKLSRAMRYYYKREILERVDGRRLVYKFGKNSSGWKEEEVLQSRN
Procedure, shortened: as §1

CRX = CRX (Homo sapiens, UniProt O43186 1-299); conditions: protein: recombinant; tags: N-terminal GST; dsDNA, one strand shown
Chain of CRX (O43186 whole entry): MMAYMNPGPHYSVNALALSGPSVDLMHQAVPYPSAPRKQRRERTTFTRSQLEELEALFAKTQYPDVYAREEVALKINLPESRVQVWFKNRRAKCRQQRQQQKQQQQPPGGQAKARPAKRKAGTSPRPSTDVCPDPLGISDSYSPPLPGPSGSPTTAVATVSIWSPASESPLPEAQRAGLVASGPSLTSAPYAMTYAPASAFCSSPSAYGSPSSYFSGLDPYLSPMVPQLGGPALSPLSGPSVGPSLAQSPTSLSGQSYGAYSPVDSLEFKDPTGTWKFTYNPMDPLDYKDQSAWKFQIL
Procedure, shortened: as §1

ETV1 = ETV1 (Homo sapiens, UniProt P50549 1-477); conditions: protein: recombinant; tags: N-terminal GST; dsDNA, one strand shown
Chain of ETV1 (P50549 whole entry): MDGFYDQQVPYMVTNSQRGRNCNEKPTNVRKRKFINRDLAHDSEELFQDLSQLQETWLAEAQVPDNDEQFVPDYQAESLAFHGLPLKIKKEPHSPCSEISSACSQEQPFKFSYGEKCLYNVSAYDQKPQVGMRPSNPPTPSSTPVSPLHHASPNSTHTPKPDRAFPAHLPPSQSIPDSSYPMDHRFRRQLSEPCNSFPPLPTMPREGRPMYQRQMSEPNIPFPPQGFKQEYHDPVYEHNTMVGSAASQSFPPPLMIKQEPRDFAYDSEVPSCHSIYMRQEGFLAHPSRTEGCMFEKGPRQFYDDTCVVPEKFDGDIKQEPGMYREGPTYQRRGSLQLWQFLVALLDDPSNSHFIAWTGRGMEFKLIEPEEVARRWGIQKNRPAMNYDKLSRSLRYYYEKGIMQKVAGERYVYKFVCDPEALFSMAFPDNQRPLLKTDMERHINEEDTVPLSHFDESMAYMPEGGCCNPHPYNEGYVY
Procedure, shortened: as §1

Question: Which results are given for CCCTCC?
Answer: binding signal (FLI1): 1.37 fold enrichment (6-mer frequency, TF over GST control); binding signal (ELK1): 1.54 fold enrichment (6-mer frequency, TF over GST control); binding signal (GABPA): 1.5 fold enrichment (6-mer frequency, TF over GST control); binding signal (ERG): 1.41 fold enrichment (6-mer frequency, TF over GST control); binding signal (ELF1): 1.49 fold enrichment (6-mer frequency, TF over GST control); binding signal (EHF): 1.37 fold enrichment (6-mer frequency, TF over GST control); binding signal (SPI1): 1.35 fold enrichment (6-mer frequency, TF over GST control); binding signal (SPIB): 1.39 fold enrichment (6-mer frequency, TF over GST control); binding signal (ELK3): 1.37 fold enrichment (6-mer frequency, TF over GST control); binding signal (FEV): 1.51 fold enrichment (6-mer frequency, TF over GST control); binding signal (ETV5): 1.48 fold enrichment (6-mer frequency, TF over GST control); binding signal (HSF1): 1.22 fold enrichment (6-mer frequency, TF over GST control); binding signal (SPIC): 1.73 fold enrichment (6-mer frequency, TF over GST control); binding signal (ELF4): 1.58 fold enrichment (6-mer frequency, TF over GST control); binding signal (ELK4): 1.38 fold enrichment (6-mer frequency, TF over GST control); binding signal (ETV2): 1.32 fold enrichment (6-mer frequency, TF over GST control); binding signal (ELF3): 1.27 fold enrichment (6-mer frequency, TF over GST control); binding signal (CRX): 1.19 fold enrichment (6-mer frequency, TF over GST control); binding signal (ETV1): 1.45 fold enrichment (6-mer frequency, TF over GST control)
